High-throughput results (PubChem BioAssay)
A selection: hits, their analogues and other compounds. The true share with any hit is near 1.4%.
PV pol inh: inhibitors of poliovirus RNA polymerase binding and polymerization | P03300 | poliovirus polymerase elongation, fluorescence polarization; stronger effect = lower value | % elongation, % (compound at 16.7 µg/mL) | actives 0.66% (n = 150,000); in the data active means % elongation below about 90%
Mtb MbtI inh: blocks the Mycobacterium tuberculosis siderophore enzyme MbtI; purified MbtI enzyme, fluorescence intensity read-out; inhibition, % (no concentration beside the values); actives 0.89% (n = 100,000); AID 493033; in the data active means inhibition mostly above about 56%, no sharp cut-off; inactive means mostly below about 77%
Target sequence (P9WFX0 whole entry, looked up): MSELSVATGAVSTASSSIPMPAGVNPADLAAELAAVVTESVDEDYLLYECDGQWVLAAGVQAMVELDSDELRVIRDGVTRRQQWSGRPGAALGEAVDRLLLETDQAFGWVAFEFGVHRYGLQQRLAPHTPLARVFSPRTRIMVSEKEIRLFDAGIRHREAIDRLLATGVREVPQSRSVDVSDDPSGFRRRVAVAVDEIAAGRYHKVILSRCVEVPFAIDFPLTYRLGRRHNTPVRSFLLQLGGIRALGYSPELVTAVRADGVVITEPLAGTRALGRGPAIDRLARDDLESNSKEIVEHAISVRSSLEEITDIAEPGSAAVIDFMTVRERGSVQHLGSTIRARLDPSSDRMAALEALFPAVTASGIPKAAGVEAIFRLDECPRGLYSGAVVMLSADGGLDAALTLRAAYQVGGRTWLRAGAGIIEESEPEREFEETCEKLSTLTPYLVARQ
Mtb MenB inh: inhibitors of Mycobacterium tuberculosis MenB enzyme; P9WNP5; MenB enzyme assay, absorbance read-out; inhibition, % (no concentration beside the values); actives 0.43% (n = 100,000); AID 540299; in the data active means inhibition above about 21%, passing the limit was not always enough
Hits are given with their value; 0 = inactive; - = not tested or not shown; + = active, no number.

SMILES | PV pol inh | Mtb MbtI inh | Mtb MenB inh
CC(C)(C)c1ccc(C(=O)n2cnnc2N)cc1 | 0 | - | 0
O=C(c1ccc2c(c1)N(Cc1ccc(Cl)cc1)C(=O)c1ccccc1S2=O)N1CCOCC1 (centres undefined) | 73 | - | -
Nn1c(-c2ccco2)n[nH]c1=S | 0 | 0 | 0
O=C(c1ccco1)N1CCCC(C(F)(F)F)C1 (centres undefined) | 0 | 0 | 0
COc1ccc(NC(=S)NCC(OC)OC)cc1 | 0 | 0 | 0
O=S(=O)(c1ccccc1)n1nc(-c2ccccc2)nc1NCc1cccs1 | 0 | 0 | 0
Cc1ccc(S(=O)(=O)NCCO)cc1-c1nnc2c3ccccc3c(C)nn12 | 0 | 0 | 0
CC(C)CNc1n[nH]c(=S)s1 | 0 | 96 | 0
COc1cccc(N2CCN(C(=O)Cn3ncc4c5ccccc5n(C)c4c3=O)CC2)c1 | 0 | - | -
O=C(Cc1coc2cc(O)ccc12)OCc1ccccc1C(F)(F)F | 0 | 0 | 0
CCCc1n[nH]c(=S)n1N | 0 | 68.8 | 0
C=CCNC(=S)NNc1nccc(-c2cccnc2)n1 | 0 | 0 | 0
O=C(NC1CCCC1)c1ccccc1-c1nc(-c2ccc(Cl)cc2)no1 | 0 | 0 | 0
CC(=O)N(c1ccccc1)c1nc(COC(=O)c2cc(C)oc2C)cs1 | 0 | 0 | 0
COC(=O)c1cc(C(=O)OC)c(C(=O)OC)cc1C(=O)OC | 0 | - | 0
CCn1c(=S)[nH]c2ccccc21 | 0 | 0 | 0
COC(=O)C1C(O)=C(C=Nc2ccccc2)C(=O)CC1(C)C (centres undefined) | 0 | 0 | 34
Cc1[nH]n(-c2ccccc2)c(=O)c1N=O | 0 | 0 | 0
Cn1nc(-c2ccc(F)cc2)nc2c(=O)n(C)c(=O)nc1-2 | 36 | 0 | 0
CCOc1ccccc1-c1n[nH]c(=S)n1N | 83 | 0 | 0
O=C1N=c2ccccc2=C1c1sc(=S)[nH]c1O | 0 | 84.5 | 0
Cc1sc2nc3n(c(=O)c2c1-c1ccccc1)CCC3 | 76 | 0 | 0
Cc1cc2[nH]c(=O)c(=O)[nH]c2cc1S(=O)(=O)N1CCCCC1 | 0 | 0 | 0
CC(C)C(C(=O)O)N1C(=O)/C(=C/C=C/c2ccco2)SC1=S (centres undefined) | 0 | 0 | 0
COC(=O)c1cc(C)nc2c1c(C)nn2-c1ccccc1Cl | 0 | 0 | 0
SMILES | PV pol inh | Mtb MbtI inh | Mtb MenB inh
O=C(CSc1ncc2c(n1)-c1cc(Cl)ccc1N(Cc1ccccc1)S2(=O)=O)NCc1ccccc1 | 0 | - | -
O=C(CSc1ncnc2[nH]ncc12)CSc1ncnc2[nH]ncc12 | 0 | 0 | +
Cc1cc(OC(=O)c2cc(-c3ccc4c(c3)OCCO4)on2)ccc1Cl | -17 | - | -
CC(Sc1nc(C2CC2)n(-c2ccccc2)n1)C(=O)Nc1ccnn1C(C)C (centres undefined) | 0 | 0 | 0
CNC(=O)C1C2C=CC3(O2)C1C(=O)N(C1CC1)C3C(=O)NCc1ccc(OC)cc1 (centres undefined) | 0 | 0 | 48
CCC(Sc1nc2c(c(=O)[nH]1)CCCC2)C(=O)Nc1ccccc1OC (centres undefined) | - | 0 | -
CCc1ccc(C=C2C(=O)N(C)C(=O)N(C)C2=O)cc1 | 0 | 0 | 0
O=c1ccn2c(n1)OC1C(O)C(CO)OC12 (centres undefined) | 0 | 0 | 0
Cc1ccccc1NC(=O)c1sc(N)c(C(N)=O)c1C | 0 | 87 | 0
O=S(=O)(NN=Cc1cn(-c2ccccc2)nc1-c1ccco1)c1ccc(Cl)cc1 | 0 | 90 | 0
COC(=O)c1sc(N)c(C(=O)OC)c1CN1C(=O)c2ccccc2S1(=O)=O | 0 | 0 | 0
O=C(CSC1=NCCc2ccccc21)c1ccc(-c2ccccc2)cc1 | 83 | 0 | 0
Cc1ccc(Cn2c(=S)[nH]c3ccccc32)cc1 | - | 0 | 0
COc1ccc(NC(=O)CN2C(=O)CSCC2=O)cc1 | 0 | 0 | 0
O=C(CSc1ccccc1C(=O)O)Nc1ccccc1OC(F)F | 0 | 0 | 0
CC(=O)N1CCN(C(=O)C2CC(=O)N(Cc3ccc(C)cc3)C2)CC1 (centres undefined) | 0 | 0 | 0
CCOC(=O)/C(C#N)=C1\C(=O)Nc2ccccc21 | 0 | 0 | 0
CC1=C(C(=O)Nc2ccccc2)C(c2ccco2)C(C#N)=C(SCC(=O)Nc2ccccc2)N1 (centres undefined) | 0 | 0 | 39
Cc1ccc(-c2nn(-c3ccccc3)cc2/C=C2/CN(C)C/C(=C/c3cn(-c4ccccc4)nc3-c3ccc(C)o3)C2=O)o1 | 0 | 0 | 0
N#Cc1oc2ccccc2c1NC(=O)CSc1nnc(-c2ccccc2)n1Cc1ccco1 | - | 0 | 39
CSc1ccc(S(=O)(=O)N2CCC(C(=O)N(C)C)CC2)cc1 | 0 | 0 | 0
O=C(O)COCC(=O)Nc1ccccc1SCc1noc(-c2cccs2)n1 | 0 | 0 | 0
NC1CCN(c2ncccn2)CC1 | 0 | 0 | 0
CC1CCCC(C)N1C(=O)c1ccccc1NS(=O)(=O)c1ccc(F)cc1 (centres undefined) | 0 | 0 | -
CC(NC(=O)c1cc(=O)[nH]c2ccc(S(=O)(=O)N3CCOCC3)cc12)C12CC3CC(CC(C3)C1)C2 (centres undefined) | -9.0 | 0 | 0
SMILES | PV pol inh | Mtb MbtI inh | Mtb MenB inh
CCN(c1ccccc1)S(=O)(=O)c1ccc(C(=O)OCC#N)cc1 | 66.0 | 0 | 0
CC(C)c1ccc(Nc2nnns2)cc1 | 0 | 0 | 0
Fc1ccccc1C=Nc1cccc2ccccc12 | 0 | 0 | 0
Cn1c(O)c(C=Nc2ccc(Cl)cc2)c(=O)[nH]c1=O | 0 | 0 | 0
CC(C)(C)NCc1ccc(-c2ccccc2)o1 | 0 | 0 | 0
COC(=O)c1c(NC(=O)CSc2nc(-c3ccco3)cc(C(F)(F)F)n2)sc2c1CCCC2 | 0 | 56.8 | 0
CC1CCN(C(=O)c2cc3n(n2)C(C(F)(F)F)CC(c2ccccc2)N3)C(C)C1 (centres undefined) | 0 | 0 | 0
COC(=O)c1ccc(OCC(O)CNS(=O)(=O)c2ccccc2C(=O)O)cc1 (centres undefined) | - | 0 | -
CCN(CC)C(=O)Cn1nnc(-c2ccccc2)n1 | 0 | 0 | 0
CC(=O)NC(NCCC12CC3CC(CC(C3)C1)C2)(C(F)(F)F)C(F)(F)F | 0 | - | 0
CCN1C(=O)C2NN=C(C(=O)c3nc(Cl)ccc3Cl)C2C1=O (centres undefined) | 0 | - | 0
NC(=O)/C=C/C(=O)Nc1ccc2c(c1)OCO2 | 0 | 101 | 0
CC(C)N(C(=O)C12CC3CC(CC(C3)C1)C2)c1ccccn1 | 0 | 0 | -
Cc1cc(C)c(O)c(N)c1 | 0 | 101 | 0
CCc1ccc(N2CCCCn3c2nc2c3c(=O)n(CCc3ccccc3)c(=O)n2C)cc1 | 0 | 0 | 0
O=C(Cc1ccccc1Cl)NC1(O)C(=O)c2ccccc2C1=O | 83 | 0 | 0
CCN1CCN(CC2CCCCC2)CC1 | 0 | 0 | 34
CN1CCN(NC(=O)c2ccccc2CCc2ccccc2)CC1 | 0 | 0 | 0
CCCCn1nnnc1COC(=O)c1ccccc1SCc1c(C)noc1C | 0 | 0 | 0
O=C(Cn1cnc2c(oc3ccccc32)c1=O)Oc1ccccc1Cl | 60 | 0 | 0
CCCc1ccc(OCC(=O)Nc2scc(-c3cccs3)c2C(=O)OC)cc1 | 74 | - | -
CC1CC(C)CN(C(=O)COC(=O)CCc2ccc(S(=O)(=O)N3CCOCC3)cc2)C1 (centres undefined) | 0 | 0 | 0
Cc1nn(-c2ccccc2)c2sc(-c3nc(=S)[nH][nH]3)cc12 | 0 | 0 | 0
O=C1CSC(=S)N1CCc1ccc(Cl)cc1 | 0 | 0 | 0
